The record followed here is PMC7862700, “An all-to-all approach to the identification of sequence-specific readers for epigenetic DNA modifications on cytosine”.

Holding throughout (experiment): DAPPL (digital affinity profiling via proximity ligation, sequencing); 10 mM Tris-HCl pH 7.5, 50 mM NaCl, 1 mM DTT, 4% glycerol, room temperature, 30 min; GST-TFs on glutathione beads, 16-mer random dsDNA library, 0.1% formaldehyde crosslink after washing; high values mean tight binding
Details in all cases: protein: recombinant; tags: N-terminal GST; dsDNA, one strand shown

The target of one test is T1, ERF (Homo sapiens, UniProt P50548 1-548).
T1 sequence: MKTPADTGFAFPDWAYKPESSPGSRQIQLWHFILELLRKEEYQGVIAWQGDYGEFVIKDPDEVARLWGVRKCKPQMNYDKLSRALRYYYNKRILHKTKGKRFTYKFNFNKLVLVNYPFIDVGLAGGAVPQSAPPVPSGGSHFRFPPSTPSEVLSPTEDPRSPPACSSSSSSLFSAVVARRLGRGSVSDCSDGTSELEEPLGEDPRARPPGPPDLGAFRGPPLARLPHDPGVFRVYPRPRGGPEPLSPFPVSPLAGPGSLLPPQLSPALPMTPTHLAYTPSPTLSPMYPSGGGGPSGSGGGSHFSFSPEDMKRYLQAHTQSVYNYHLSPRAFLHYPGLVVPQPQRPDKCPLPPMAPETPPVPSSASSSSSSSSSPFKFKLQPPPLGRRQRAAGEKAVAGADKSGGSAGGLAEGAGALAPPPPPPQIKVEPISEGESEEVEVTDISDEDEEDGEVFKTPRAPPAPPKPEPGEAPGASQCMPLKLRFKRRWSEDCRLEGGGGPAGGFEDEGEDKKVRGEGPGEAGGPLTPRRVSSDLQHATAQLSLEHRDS
Put shortly: (§1)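 Human transcription factors carrying a GST fusion were produced in yeast, bound to glutathione beads, tagged with DNA barcodes and pooled together with a tag-only sample. Each pool was held with 200 nmole of a random double-stranded 16-mer DNA library in Tris/NaCl/DTT/glycerol buffer for 30 min at room temperature, then washed, crosslinked in 0.1% formaldehyde, proximity-ligated with BsaI/T4 ligase (1 h, 37 °C), PCR-amplified and sequenced on an Illumina NextSeq500. Binding signal is the read frequency of each hexamer for a given factor divided by its frequency in the tag-only sample.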

For the next test, the target named is T2, ETV3L (Homo sapiens, UniProt Q6ZN32 1-361).
T2 sequence: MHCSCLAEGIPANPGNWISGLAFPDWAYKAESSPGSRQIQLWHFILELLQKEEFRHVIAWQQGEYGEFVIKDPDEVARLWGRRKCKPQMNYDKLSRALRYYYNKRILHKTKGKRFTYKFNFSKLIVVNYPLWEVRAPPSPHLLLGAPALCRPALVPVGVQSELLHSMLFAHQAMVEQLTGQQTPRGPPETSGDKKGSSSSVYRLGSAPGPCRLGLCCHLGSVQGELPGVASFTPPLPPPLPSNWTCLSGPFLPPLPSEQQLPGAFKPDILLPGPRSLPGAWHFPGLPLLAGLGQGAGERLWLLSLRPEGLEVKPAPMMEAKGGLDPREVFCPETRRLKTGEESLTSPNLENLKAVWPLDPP
An outline of the steps: as §1

The target of another test is T3, ETS2 (Homo sapiens, UniProt P15036 1-469).
T3 sequence: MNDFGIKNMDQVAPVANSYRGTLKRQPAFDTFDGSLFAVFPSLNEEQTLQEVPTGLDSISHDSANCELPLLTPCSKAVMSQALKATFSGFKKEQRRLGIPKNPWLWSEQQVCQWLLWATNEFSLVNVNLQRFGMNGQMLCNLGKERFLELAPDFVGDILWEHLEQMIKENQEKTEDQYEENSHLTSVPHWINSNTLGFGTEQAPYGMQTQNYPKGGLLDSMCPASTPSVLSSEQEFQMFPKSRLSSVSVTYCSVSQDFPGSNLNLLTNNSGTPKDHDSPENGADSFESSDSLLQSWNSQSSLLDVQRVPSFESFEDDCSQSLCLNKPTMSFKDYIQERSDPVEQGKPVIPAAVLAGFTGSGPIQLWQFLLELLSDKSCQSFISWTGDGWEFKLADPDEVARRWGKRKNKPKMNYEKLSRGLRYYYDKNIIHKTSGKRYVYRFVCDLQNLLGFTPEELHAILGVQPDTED
An outline of the steps: as §1

The target of another test is T4, SPDEF (Homo sapiens, UniProt O95238 1-335).
T4 sequence: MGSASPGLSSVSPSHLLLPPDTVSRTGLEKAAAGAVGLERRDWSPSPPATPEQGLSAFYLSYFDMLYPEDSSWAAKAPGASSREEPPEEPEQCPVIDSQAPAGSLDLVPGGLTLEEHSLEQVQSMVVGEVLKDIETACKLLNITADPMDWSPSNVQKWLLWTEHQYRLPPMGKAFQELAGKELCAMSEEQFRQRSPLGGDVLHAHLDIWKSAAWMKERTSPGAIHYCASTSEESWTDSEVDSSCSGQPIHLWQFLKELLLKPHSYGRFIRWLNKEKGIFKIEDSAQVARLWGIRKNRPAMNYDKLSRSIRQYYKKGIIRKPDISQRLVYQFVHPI
An outline of the steps: as §1

Another test has as its target T5, ETV7 (Homo sapiens, UniProt Q9Y603 1-341).
T5 sequence: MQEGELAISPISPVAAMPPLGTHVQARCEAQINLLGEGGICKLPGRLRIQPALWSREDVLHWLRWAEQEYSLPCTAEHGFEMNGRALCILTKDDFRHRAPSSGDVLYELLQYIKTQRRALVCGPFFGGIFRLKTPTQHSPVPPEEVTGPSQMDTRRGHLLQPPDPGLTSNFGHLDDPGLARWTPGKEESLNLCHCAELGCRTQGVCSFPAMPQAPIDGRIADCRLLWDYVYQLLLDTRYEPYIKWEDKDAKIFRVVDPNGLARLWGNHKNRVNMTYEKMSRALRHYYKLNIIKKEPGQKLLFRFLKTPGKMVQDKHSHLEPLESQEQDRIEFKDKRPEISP
Put shortly: as §1

Another test concerns the target T6, ELF5 (Homo sapiens, UniProt Q9UKW6-2 1-255).
T6 sequence: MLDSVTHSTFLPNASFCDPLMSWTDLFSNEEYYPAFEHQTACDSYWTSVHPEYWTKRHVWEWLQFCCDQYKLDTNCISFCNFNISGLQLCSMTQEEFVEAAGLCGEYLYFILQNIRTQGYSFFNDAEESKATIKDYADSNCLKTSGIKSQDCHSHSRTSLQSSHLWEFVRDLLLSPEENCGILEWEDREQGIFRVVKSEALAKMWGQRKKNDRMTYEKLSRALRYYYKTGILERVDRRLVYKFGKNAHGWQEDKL
An outline of the steps:
as §1

A further test has as its target T7, ETV3 (Homo sapiens, UniProt P41162-2 1-143).
T7 sequence: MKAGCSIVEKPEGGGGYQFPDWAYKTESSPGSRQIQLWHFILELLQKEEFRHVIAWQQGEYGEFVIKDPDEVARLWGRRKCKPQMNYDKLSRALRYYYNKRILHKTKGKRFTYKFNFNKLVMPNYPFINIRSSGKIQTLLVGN
Put shortly: as §1

A further test deals with ETV6 (Homo sapiens, UniProt P41212 1-452). Put shortly:
as §1

Chain of ETV6 (P41212 whole entry): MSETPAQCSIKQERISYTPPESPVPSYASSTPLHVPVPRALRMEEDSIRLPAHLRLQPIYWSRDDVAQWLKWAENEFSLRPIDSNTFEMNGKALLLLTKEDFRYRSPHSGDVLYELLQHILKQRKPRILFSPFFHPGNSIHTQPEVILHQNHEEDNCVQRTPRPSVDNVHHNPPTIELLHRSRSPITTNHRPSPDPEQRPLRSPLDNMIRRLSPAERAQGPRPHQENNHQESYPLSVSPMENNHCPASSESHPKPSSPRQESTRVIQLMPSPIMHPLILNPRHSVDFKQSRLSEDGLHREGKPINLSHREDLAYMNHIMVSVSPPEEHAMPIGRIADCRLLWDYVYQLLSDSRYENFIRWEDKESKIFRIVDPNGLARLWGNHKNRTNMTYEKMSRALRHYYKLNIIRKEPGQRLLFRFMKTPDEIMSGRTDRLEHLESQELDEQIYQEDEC

Take TCCGGT: the binding signal with ERF is 3.43 fold enrichment (6-mer frequency, TF over GST control); with ETV3L, 3.57 fold enrichment (6-mer frequency, TF over GST control); with ETS2, 3.76 fold enrichment (6-mer frequency, TF over GST control); in the test with SPDEF, 5.35 fold enrichment (6-mer frequency, TF over GST control); with ETV7, 3.35 fold enrichment (6-mer frequency, TF over GST control); in the test with ELF5, 4.56 fold enrichment (6-mer frequency, TF over GST control). Besides, the binding signal with ETV3 is 4.02 fold enrichment (6-mer frequency, TF over GST control); in the test with ETV6, 4.04 fold enrichment (6-mer frequency, TF over GST control).
TAGCCT: the binding signal with ERF was 1.28 fold enrichment (6-mer frequency, TF over GST control); with ETV3L, 1.31 fold enrichment (6-mer frequency, TF over GST control); with ETS2, 1.25 fold enrichment (6-mer frequency, TF over GST control); in the test with SPDEF it was 1.07 fold enrichment (6-mer frequency, TF over GST control); with ETV7 it was 1.2 fold enrichment (6-mer frequency, TF over GST control); in the test with ELF5, 1.17 fold enrichment (6-mer frequency, TF over GST control). The binding signal with ETV3 was 1.32 fold enrichment (6-mer frequency, TF over GST control); with ETV6 it was 1.04 fold enrichment (6-mer frequency, TF over GST control).
In the case of CGAATA, the binding signal with ERF is 1.19 fold enrichment (6-mer frequency, TF over GST control); in the test with ETV3L it was 1.2 fold enrichment (6-mer frequency, TF over GST control); with ETS2 it was 1.12 fold enrichment (6-mer frequency, TF over GST control); with SPDEF, 1.1 fold enrichment (6-mer frequency, TF over GST control); with ETV7 it was 1.18 fold enrichment (6-mer frequency, TF over GST control); with ELF5 it was 1.11 fold enrichment (6-mer frequency, TF over GST control). The binding signal was 1.21 fold enrichment (6-mer frequency, TF over GST control) in the test with ETV3 and 1.18 fold enrichment (6-mer frequency, TF over GST control) with ETV6.
As for CTTGAT, the binding signal is 1.47 fold enrichment (6-mer frequency, TF over GST control) with ERF; 1.42 fold enrichment (6-mer frequency, TF over GST control) with ETV3L; 1.35 fold enrichment (6-mer frequency, TF over GST control) with ETS2; 1.34 fold enrichment (6-mer frequency, TF over GST control) with SPDEF; 1.28 fold enrichment (6-mer frequency, TF over GST control) with ETV7; 1.39 fold enrichment (6-mer frequency, TF over GST control) with ELF5. Moreover, the binding signal was 1.35 fold enrichment (6-mer frequency, TF over GST control) with ETV3 and 1.24 fold enrichment (6-mer frequency, TF over GST control) with ETV6.
With TCGCTA, the binding signal with ERF was 1.16 fold enrichment (6-mer frequency, TF over GST control); in the test with ETV3L, 1.09 fold enrichment (6-mer frequency, TF over GST control); with ETS2, 1.06 fold enrichment (6-mer frequency, TF over GST control); with SPDEF, 1.03 fold enrichment (6-mer frequency, TF over GST control); with ETV7 it was 1.12 fold enrichment (6-mer frequency, TF over GST control); in the test with ELF5 it was 1.06 fold enrichment (6-mer frequency, TF over GST control). Also, the binding signal in the test with ETV3 was 1.01 fold enrichment (6-mer frequency, TF over GST control); with ETV6 it was 1.04 fold enrichment (6-mer frequency, TF over GST control).
Consider CTAGCT, for which the binding signal was 1.21 fold enrichment (6-mer frequency, TF over GST control) with ERF; 1.29 fold enrichment (6-mer frequency, TF over GST control) with ETV3L; 1.25 fold enrichment (6-mer frequency, TF over GST control) with ETS2; 1.27 fold enrichment (6-mer frequency, TF over GST control) with SPDEF; 1.33 fold enrichment (6-mer frequency, TF over GST control) in the test with ETV7; 1.27 fold enrichment (6-mer frequency, TF over GST control) in the test with ELF5. For the same sequence, the binding signal in the test with ETV3 is 1.24 fold enrichment (6-mer frequency, TF over GST control); in the test with ETV6 it was 1.32 fold enrichment (6-mer frequency, TF over GST control).
On to CTCTAC, for which the binding signal in the test with ERF is 1.45 fold enrichment (6-mer frequency, TF over GST control); with ETV3L it was 1.66 fold enrichment (6-mer frequency, TF over GST control); in the test with ETS2 it was 1.48 fold enrichment (6-mer frequency, TF over GST control); in the test with SPDEF, 1.54 fold enrichment (6-mer frequency, TF over GST control); with ETV7, 1.28 fold enrichment (6-mer frequency, TF over GST control); with ELF5, 1.52 fold enrichment (6-mer frequency, TF over GST control). Further, the binding signal is 1.51 fold enrichment (6-mer frequency, TF over GST control) with ETV3 and 1.43 fold enrichment (6-mer frequency, TF over GST control) with ETV6.
As to TTATGT, the binding signal was 1.29 fold enrichment (6-mer frequency, TF over GST control) with ERF; 1.26 fold enrichment (6-mer frequency, TF over GST control) with ETV3L; 1.3 fold enrichment (6-mer frequency, TF over GST control) with ETS2; 1.36 fold enrichment (6-mer frequency, TF over GST control) with SPDEF; 1.3 fold enrichment (6-mer frequency, TF over GST control) with ETV7; 1.23 fold enrichment (6-mer frequency, TF over GST control) in the test with ELF5. For the same sequence, the binding signal with ETV3 is 1.34 fold enrichment (6-mer frequency, TF over GST control); in the test with ETV6, 1.43 fold enrichment (6-mer frequency, TF over GST control).
